According to PubChem BioAssay (NCATS):
Where “and” joins values, the source holds several entries; their conditions need not be identical. Equal entries are not always repeated. Records with an inconclusive call do not appear. Calls of active or inactive are those of the source. Unless noted, calls follow the shape of the dose curve; as a rule, active = well fitted curve in the direction sought with a large enough effect; inconclusive = small, poorly fitted or top-dose-only effect, or another doubt; inactive = no such curve, though single readings can be large; an effect the other way counts as inactive or inconclusive.

Columns and labels:
[1] = molecular target: Ubiquitin carboxyl-terminal hydrolase 1 (Homo sapiens) (UniProt O94782); assay: Inhibitors of USP1/UAF1: Pilot qHTS (AID 504865); also: nearly all actives have a fitted effect of over 35% in size; also: potency is read from the fitted curve at half-maximal effect
Outline: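 Enzyme-free wells gave the negative control, while test wells held 1nM USP1/UAF1 preincubated with compound for 15 min at room temperature. Ub-Rho at 150nM final started the reaction, and fluorescence at 480/540 nm was recorded kinetically.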

[2] = qHTS assay for small molecule activators of the p53 signaling pathway (AID 651743; active = well fitted activation curve with a large enough effect in the signal ratio, not every such curve was filed as active; the % refers to the signal ratio; also: potency is read from the fitted curve at half-maximal effect; as to activation: % of control where 0% means no effect); conditions: HCT-116 p53RE-bla, beta-lactamase FRET ratio, 16 h; activation: stronger effect = higher value
Outline: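 A beta-lactamase reporter under p53 response element control, stably carried by HCT-116 cells, reported pathway activation. Test compounds were applied for 16 hours at 37 C, and fluorescence was measured 2 hours after adding the B/G FRET substrate.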

[3] = molecular target: Arylsulfatase A (Homo sapiens) (UniProt P15289); assay: qHTS screen for enhancers of Arylsulfatase A (ASA1): LOPAC Validation Assay (AID 720538)
Outline: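 Cell-based enhancement test: residual ASA activity in SV40-transformed I179S patient fibroblasts is measured by pNCS turnover (0.5mM final, 14h, room temperature) following 48h compound incubation; higher fluorescence indicates activation.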

[4] = qHTS profiling of the MIPE4 collection as inhibitors of Plasmodium falciparum (HB3) proliferation (AID 743347; call rule not given here;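 also: plate controls were DMSO vehicle wells for no effect and artemisinin wells for full effect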); conditions: P. falciparum HB3 in erythrocytes, SYBR Green DNA, 72 h; at 28.5 µM (top of the series) unless noted
Outline: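 Parasite DNA was quantified by SYBR Green I fluorescence (ex 485, em 535 nm) after overnight lysis in saponin/Triton buffer at room temperature. Cultures at 0.3% parasitemia and 2.5% hematocrit were first exposed to compound for 72 h at 37 C; signals were normalised to artemisinin (0.29 uM) and vehicle wells.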

[5] = molecular target: Flap endonuclease 1 (Homo sapiens) (UniProt P39748); assay: qHTS Validation Assay for the Inhibitors of Human Flap endonuclease 1 (FEN1) (AID 488816); also: potency is read from the fitted curve at half-maximal effect
Outline: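 qHTS format: compounds and 10 nM FEN1 incubated 15 min at room temperature before adding 50 nM substrate. Cleavage followed by reads at 0 and 15 min; normalized data fitted to a four-parameter Hill curve.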

[6] = Cell Viability - Jurkat (AID 426;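 active = dose-dependent loss of cell ATP signal giving a full or clear fitted curve, ranked by lower potency value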;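 also: potency is read from the fitted curve at half-maximal effect; cells exposed to compound for 40 hours at 37 °C before ATP read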); conditions: qHTS
Outline: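 Luminescent ATP read-out (CellTiter-Glo, 20 min at room temperature) after 40 hr compound exposure at 37 °C of Jurkat E6-1 cells, 5000/well. Decreased ATP taken as cytotoxicity; AC50 from standard Hill equation.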

[7] = Cell Viability - H-4-II-E (AID 543);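 also: cells exposed to compound for 40 hours; % is scaled to controls: 0 for no effect and ±100 for the full control effect; nearly all actives have a fitted effect of over 35% in size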
Outline: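 qHTS, rat hepatoma H-4-II-E, 1500 cells/well; 40 hr compound exposure, 37 °C; CellTiter-Glo ATP luminescence after 20 min RT; AC50 by standard Hill fit.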

[8] = Cell Viability - SH-SY5Y (AID 544);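 also: cells exposed to compound for 40 hours; 0% = DMSO alone and -100% = 100 µM tamoxifen; nearly all actives have a fitted effect of over 55% in size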
Outline: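 SH-SY5Y, 1500 cells/well, 5 hr pre-incubation 37 °C; cpd 40 hr 37 °C; CellTiter-Glo 20 min RT; luminescence (ATP) read. qHTS concentration-response, Hill fit → AC50. Tamoxifen, doxorubicin as positive controls.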

[9] = Cell Viability - LYMP2-001 (AID 921);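 also: 0% = DMSO only and full inhibition = tetraoctylammonium bromide control wells; nearly all actives have a fitted effect of over 70% in size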
Outline: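 A lymphoblastoid cell line of human origin was treated with library compounds across a concentration series for 24 hours, and viable cell number was estimated from ATP-driven luciferase light output. Hill modeling gave AC50.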

[10] = Cell Viability - LYMP2-007 (AID 979);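 also: cells exposed to compound for 24 h before reading; 0% = DMSO only and the negative end = 92 µM tetraoctylammonium bromide; nearly all actives have a fitted effect of over 60% in size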
Outline: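 qHTS cytotoxicity: 2500 cells/well, 5 hr 37 C settle, compound 24 hr 37 C, CellTiter-Glo 30 min RT, luminescence. Decrease in ATP = toxicity. AC50 by standard Hill equation; tetraoctylammonium bromide positive control.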

[11] = Cell Viability - LYMP2-012 (AID 982);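 also: cellular ATP by luciferase luminescence where a drop means cytotoxicity; cells exposed to compound for one day before reading; 0% = DMSO only and full loss = 92 µM tetraoctylammonium bromide; nearly all actives have a fitted effect of over 55% in size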
[12] = Cell Viability - LYMP2-014 (AID 983);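 also: plate controls were DMSO only for no effect and 92 µM tetraoctylammonium bromide for full effect; nearly all actives have a fitted effect of over 50% in size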
Outline: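 2500 cells/well, 5 hr 37 C; cpd 24 hr 37 C, complete medium; CellTiter-Glo 30 min RT, luminescence; ATP loss = toxicity; AC50 via Hill eqn; tetraoctylammonium bromide positive control.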

[13] = Cell Viability - LYMP2-016 (AID 984);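 also: cells exposed to compound for 24 hours at 37 °C; % is scaled to controls: 0 for no effect and ±100 for the full control effect; nearly all actives have a fitted effect of over 55% in size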
Outline: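 Concentration-dependent ATP depletion measured in LYMP2-016 lymphoblastoid cells, 24 h, 37 C; luciferase-based luminescent detection; Hill-equation AC50.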

[14] = Cell Viability - LYMP2-018 (AID 985);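 also: plate controls were DMSO only for no effect and tetraoctylammonium bromide at 92 µM for full effect; nearly all actives have a fitted effect of over 50% in size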
Outline: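 2500 cells/well; 5 hr 37 C; cmpd 24 hr 37 C, complete medium; CellTiter-Glo 30 min RT; luminescence. Tetraoctylammonium bromide positive control. AC50 via Hill fit.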

[15] = Cell Viability - LYMP2-022 (AID 987);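 also: 0% = DMSO alone and full effect = tetraoctylammonium bromide at 92 µM; nearly all actives have a fitted effect of over 55% in size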
Outline: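 Luminescent ATP read-out (CellTiter-Glo, 30 min, RT) after 24 hr, 37 C compound exposure of 2500 human lymphoblastoid cells/well in complete medium. Cytotoxicity taken as concentration-dependent ATP loss; AC50 from standard Hill equation.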

[16] = Cell Viability - LYMP2-024 (AID 988);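 also: plate controls were DMSO only for no effect and 92 µM tetraoctylammonium bromide for full effect; nearly all actives have a fitted effect of over 60% in size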
Outline: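 ATP-based luminescence (CellTiter-Glo, 30 min RT) after 24 h compound exposure at 37 C of 2500 lymphoblastoid cells/well; decrease in ATP taken as cytotoxicity. qHTS concentration-response fitted to standard Hill equation for AC50.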

[17] = qHTS assay for small molecule activators of the nuclear factor-kappa B (NF-kB) signaling pathway (AID 651749; active = well fitted activation curve with a large enough effect in the signal ratio; the % refers to the signal ratio; also: % of control where 0% means no effect); conditions: NF-kB-bla ME-180 cells, beta-lactamase FRET ratio, 16 h; activation: stronger effect = higher value
Outline: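 FRET-based beta-lactamase detection in ME-180 cells reports NF-kB response-element-driven transcription following overnight (16 hr) compound treatment.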

[18] = molecular target: Peroxisome proliferator-activated receptor gamma (Homo sapiens) (UniProt P37231); assay: qHTS assay for small molecule agonists of peroxisome proliferator-activated receptor gamma signaling (AID 588536; active = well fitted curve in the direction sought with a large enough effect in the signal ratio, with a control signal flat, not every such curve was filed as active; the % refers to the signal ratio;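 also: 0% = DMSO basal wells and 100% = rosiglitazone at 2 µM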)
Outline: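 Cells were plated and held 6–6.5 h at 37 C, then compounds were added as a titration series. After a further 16 h, CCF4 dye was loaded for 2 h at room temperature and emission at 460/530 nm recorded.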

[19] = molecular target: Voltage-gated inwardly rectifying potassium channel KCNH2 (Homo sapiens) (UniProt Q12809); assay: qHTS Assay for Small Molecule Inhibitors of the Human hERG Channel Activity (AID 588834);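 also: lower thallium flux fluorescence means stronger hERG block; nearly all actives have a fitted effect of over 50% in size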; also: potency is read from the fitted curve at half-maximal effect
Outline: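 Homogeneous FluxOR thallium flux assay using hERG-expressing U2OS cells (BacMam). Compound treatment about 10 minutes preceded stimulation; reduced fluorescence taken as channel block.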

[20] = qHTS assay for small molecule disruptors of the mitochondrial membrane potential - 1 hr assay (AID 651754; calls by dose curve; also: nearly all actives have a fitted effect of over 35% in size; also: potency is read from the fitted curve at half-maximal effect)
Outline: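 Read-out: dye fluorescence at 490 nm ex/535 nm em (monomers) and 540 nm ex/590 nm em (aggregates) in HepG2 cells. Compound exposure 1 hr at 37C, followed by 30 min dye loading.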

Ubiquitin carboxyl-terminal hydrolase 1 (Homo sapiens), sequence (O94782 whole entry, looked up): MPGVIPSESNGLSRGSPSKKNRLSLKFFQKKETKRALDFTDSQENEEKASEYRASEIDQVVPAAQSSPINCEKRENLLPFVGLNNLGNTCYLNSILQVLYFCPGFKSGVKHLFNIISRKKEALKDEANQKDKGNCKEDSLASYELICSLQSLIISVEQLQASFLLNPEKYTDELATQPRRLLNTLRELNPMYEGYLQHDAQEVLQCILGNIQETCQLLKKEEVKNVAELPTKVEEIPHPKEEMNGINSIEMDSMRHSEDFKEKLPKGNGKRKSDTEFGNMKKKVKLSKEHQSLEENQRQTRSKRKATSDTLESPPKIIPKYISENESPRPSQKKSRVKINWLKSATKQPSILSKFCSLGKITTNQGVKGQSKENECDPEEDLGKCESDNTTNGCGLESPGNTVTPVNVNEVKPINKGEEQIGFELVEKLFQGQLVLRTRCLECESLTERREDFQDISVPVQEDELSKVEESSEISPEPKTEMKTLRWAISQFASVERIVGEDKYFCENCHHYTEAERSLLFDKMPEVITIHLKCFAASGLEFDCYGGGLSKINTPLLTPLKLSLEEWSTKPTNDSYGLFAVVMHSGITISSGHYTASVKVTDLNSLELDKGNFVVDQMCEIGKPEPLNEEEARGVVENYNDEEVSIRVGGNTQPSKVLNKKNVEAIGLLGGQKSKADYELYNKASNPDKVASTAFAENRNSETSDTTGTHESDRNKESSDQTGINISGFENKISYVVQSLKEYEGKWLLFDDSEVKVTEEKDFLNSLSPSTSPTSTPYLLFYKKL
Arylsulfatase A (Homo sapiens), sequence (P15289 whole entry, looked up): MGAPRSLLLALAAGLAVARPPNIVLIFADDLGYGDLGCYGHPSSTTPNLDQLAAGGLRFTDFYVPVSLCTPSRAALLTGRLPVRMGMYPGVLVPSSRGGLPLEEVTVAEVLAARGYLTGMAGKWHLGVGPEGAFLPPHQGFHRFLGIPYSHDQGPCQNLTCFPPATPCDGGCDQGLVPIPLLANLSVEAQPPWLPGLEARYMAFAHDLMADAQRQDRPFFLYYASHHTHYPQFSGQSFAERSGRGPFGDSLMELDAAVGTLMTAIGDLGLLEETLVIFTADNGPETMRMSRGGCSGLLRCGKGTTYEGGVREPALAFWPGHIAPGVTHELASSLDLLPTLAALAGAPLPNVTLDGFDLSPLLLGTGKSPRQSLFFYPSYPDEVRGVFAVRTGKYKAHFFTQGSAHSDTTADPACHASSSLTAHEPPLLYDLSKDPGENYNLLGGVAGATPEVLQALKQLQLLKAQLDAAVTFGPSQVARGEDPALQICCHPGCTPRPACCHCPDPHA
Peroxisome proliferator-activated receptor gamma (Homo sapiens), sequence (P37231 whole entry, looked up): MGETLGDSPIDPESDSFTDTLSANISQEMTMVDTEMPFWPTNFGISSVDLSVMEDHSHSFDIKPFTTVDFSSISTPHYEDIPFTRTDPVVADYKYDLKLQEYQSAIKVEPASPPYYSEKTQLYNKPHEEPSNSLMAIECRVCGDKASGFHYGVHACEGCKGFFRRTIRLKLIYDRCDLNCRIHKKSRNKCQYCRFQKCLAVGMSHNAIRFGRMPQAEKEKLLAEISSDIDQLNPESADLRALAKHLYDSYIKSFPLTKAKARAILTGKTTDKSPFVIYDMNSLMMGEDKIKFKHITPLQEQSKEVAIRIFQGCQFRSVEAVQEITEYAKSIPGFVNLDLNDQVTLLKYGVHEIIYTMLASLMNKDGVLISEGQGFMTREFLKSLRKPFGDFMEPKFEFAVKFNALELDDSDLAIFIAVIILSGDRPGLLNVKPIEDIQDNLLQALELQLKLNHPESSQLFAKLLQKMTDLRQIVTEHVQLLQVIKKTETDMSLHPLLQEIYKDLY
Voltage-gated inwardly rectifying potassium channel KCNH2 (Homo sapiens), sequence (Q12809 whole entry, looked up): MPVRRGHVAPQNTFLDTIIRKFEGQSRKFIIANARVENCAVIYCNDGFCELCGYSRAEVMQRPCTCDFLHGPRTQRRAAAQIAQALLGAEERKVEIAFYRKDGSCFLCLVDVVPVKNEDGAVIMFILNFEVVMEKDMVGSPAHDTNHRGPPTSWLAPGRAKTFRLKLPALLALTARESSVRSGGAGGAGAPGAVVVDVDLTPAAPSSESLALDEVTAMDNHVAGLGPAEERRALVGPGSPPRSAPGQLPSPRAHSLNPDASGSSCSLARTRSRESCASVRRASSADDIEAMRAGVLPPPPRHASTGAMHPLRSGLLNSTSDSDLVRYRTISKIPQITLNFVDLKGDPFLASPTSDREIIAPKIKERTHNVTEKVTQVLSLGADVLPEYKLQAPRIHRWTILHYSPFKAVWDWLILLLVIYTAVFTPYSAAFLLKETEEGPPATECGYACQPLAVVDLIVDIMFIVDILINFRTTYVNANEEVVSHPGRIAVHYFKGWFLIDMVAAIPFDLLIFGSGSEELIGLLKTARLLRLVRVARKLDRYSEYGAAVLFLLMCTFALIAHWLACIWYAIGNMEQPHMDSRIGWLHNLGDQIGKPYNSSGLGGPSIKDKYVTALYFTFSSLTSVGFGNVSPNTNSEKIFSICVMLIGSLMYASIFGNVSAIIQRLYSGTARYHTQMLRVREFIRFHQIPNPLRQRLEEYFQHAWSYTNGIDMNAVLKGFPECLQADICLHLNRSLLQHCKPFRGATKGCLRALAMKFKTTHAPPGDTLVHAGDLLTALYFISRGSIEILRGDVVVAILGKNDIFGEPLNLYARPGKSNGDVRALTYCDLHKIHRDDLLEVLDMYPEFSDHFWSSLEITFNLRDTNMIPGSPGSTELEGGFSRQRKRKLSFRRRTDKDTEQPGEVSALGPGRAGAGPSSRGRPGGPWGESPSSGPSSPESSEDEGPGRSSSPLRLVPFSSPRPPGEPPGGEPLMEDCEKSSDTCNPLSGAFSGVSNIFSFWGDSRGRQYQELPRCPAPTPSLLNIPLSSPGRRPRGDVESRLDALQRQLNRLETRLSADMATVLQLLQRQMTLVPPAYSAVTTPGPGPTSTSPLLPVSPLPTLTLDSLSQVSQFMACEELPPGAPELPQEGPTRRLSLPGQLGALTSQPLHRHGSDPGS
Flap endonuclease 1 (Homo sapiens), sequence (P39748 whole entry, looked up): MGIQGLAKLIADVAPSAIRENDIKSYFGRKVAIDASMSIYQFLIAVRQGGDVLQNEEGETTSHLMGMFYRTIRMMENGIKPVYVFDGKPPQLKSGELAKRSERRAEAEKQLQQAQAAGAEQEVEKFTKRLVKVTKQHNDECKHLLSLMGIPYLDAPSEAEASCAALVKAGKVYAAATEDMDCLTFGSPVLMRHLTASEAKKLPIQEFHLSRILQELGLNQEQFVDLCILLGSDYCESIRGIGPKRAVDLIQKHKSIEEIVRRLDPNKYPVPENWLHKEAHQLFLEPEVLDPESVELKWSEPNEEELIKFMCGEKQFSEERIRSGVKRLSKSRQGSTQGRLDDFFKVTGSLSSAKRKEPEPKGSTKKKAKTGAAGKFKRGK

Nc1nc(N)c2nc(CNc3ccc(C(=O)NC(CCC(=O)O)C(=O)O)cc3)cnc2n1 (centres undefined)
active: Potency [2] 0.1 µM
inactive: Potency [1] | Potency [3]

C=C(C)[C@@H]1CC[C@]2(C(=O)O)CC[C@]3(C)[C@H](CC[C@@H]4[C@@]5(C)CC[C@H](O)C(C)(C)[C@@H]5CC[C@]43C)[C@@H]12
208%: growth, % of control [4]

C[C@@H](c1ncncc1F)[C@](O)(Cn1cncn1)c1ccc(F)cc1F
94.6%: growth, % of control [4]

CC[C@H](C=C[C@@H](C)[C@H]1CC[C@H]2[C@@H]3CC=C4C[C@@H](O)CC[C@]4(C)[C@@H]3CC[C@]12C)C(C)C
89% [at 9.64 µM]: growth, % of control [4]

O=C(O)c1ccccc1C(=O)Nc1ccc(-c2ccccc2)cc1
87.2%: growth, % of control [4]

CCCNC(=O)Nc1ccc(Oc2ncnc3cc(OC)c(OC)cc23)cc1Cl
34.8%: growth, % of control [4]

Cn1ccnc1
inactive: Potency [5]

Nc1nc2ccc(Cl)cc2c2nc(-c3ccco3)nn12
inactive: Potency [3]

Oc1ccccc1O
active: Potency [5] 5.97 µM

O=c1oc(Cl)c(Cl)c2ccccc12
active: Potency [1] 12.6 µM

c1ccc2c(c1)-c1cccc3cccc-2c13
inactive: Potency [6] > 92 µM | outcome [7] | outcome [8] | outcome [9] | outcome [10] | outcome [11] | outcome [12] | outcome [13] | outcome [14] | outcome [15] | outcome [16] | activation [2] 5.47% and -0.395% | activation [17] 0.379%

c1ccc(Nc2ccc3ccccc3c2)cc1
active: Potency [19] 25.1 µM | Potency [20] 37.6 µM
inactive: outcome [9] | outcome [10] | outcome [11] | outcome [12] | outcome [13] | outcome [14] | outcome [15] | outcome [16] | outcome [18] | activation [2] -2.23% and -2.96% | activation [17] 0.513% and 2.05%

CC(=O)/C=C/c1ccccc1
inactive: Potency [6] > 92 µM | outcome [7] | outcome [8] | outcome [9] | outcome [10] | outcome [11] | outcome [12] | outcome [13] | outcome [14] | outcome [15] | outcome [16] | outcome [18] | Potency [19] | activation [17] -1.47% | Potency [20]

NO
inactive: Potency [3]

Oc1ccccc1Cl
inactive: Potency [6] > 92 µM | outcome [7] | outcome [8] | outcome [9] | outcome [10] | outcome [11] | outcome [12] | outcome [13] | outcome [14] | outcome [15] | outcome [16] | outcome [18] | Potency [19] | activation [2] -5.71% | activation [17] -1.13% | Potency [20]

O=C(O)CNC(=O)C(CS)Cc1ccccc1 (centres undefined)
inactive: Potency [1] | Potency [3]

N#C/C(=C\c1ccc(O)c(O)c1)C(=O)NCCCNC(=O)/C(C#N)=C/c1ccc(O)c(O)c1
active: Potency [5] 0.67 µM

COC1=CC(=O)OC(CCc2ccc3c(c2)OCO3)C1 (centres undefined)
inactive: outcome [12] | outcome [13] | outcome [18] | Potency [19] | activation [2] -6.75% | activation [17] -0.795% | Potency [20]

COc1cc([C@@H]2c3cc4c(cc3[C@H](O)C3COC(=O)[C@@H]32)OCO4)cc(OC)c1OC (some centres undefined)
inactive: Potency [1]

Brc1c(Br)c(Br)c2n[nH]nc2c1Br
inactive: Potency [5]
active: Potency [1] 56.2 µM

CCOC(=O)c1ccccc1N
inactive: Potency [6] > 92 µM | outcome [7] | outcome [8] | outcome [9] | outcome [10] | outcome [11] | outcome [12] | outcome [13] | outcome [14] | outcome [15] | outcome [16] | outcome [18] | Potency [19] | Potency [20]

CN1[C@@H](CC(=O)c2ccccc2)CCC[C@H]1C[C@H](O)c1ccccc1
inactive: Potency [5] | Potency [3]
active: Potency [19] 4.47 µM

CC(C)COC(=O)c1ccccc1C(=O)OCC(C)C
inactive: Potency [6] > 92 µM | outcome [7] | outcome [8] | outcome [9] | outcome [10] | outcome [15] | outcome [16] | outcome [18] | Potency [20]
